# Calls of active or inactive are those of the source.
# Tests used:
# [1] = binders of probe aFSTL3 on microarray, primary screen, stem cell growth factor project, biochemical, small-molecule microarray, fluorescence 635/667 (AID 1064); settings: higher = more signal;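 further: measures binding of the biotinylated anti-FSTL3 antibody to printed compounds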
# [2] = binders from COS7 lysate, DM2A8 probe, primary screen, torsin A project, cell lysate, small-molecule microarray, fluorescence 635/667 (AID 1065); settings: higher = more signal, COS7 lysate expressing mutant human TOR1A
# [3] = binders of probe aFGF2 on microarray, primary screen, stem cell growth factor project, biochemical, small-molecule microarray, fluorescence 635/667 (AID 1067); settings: higher = more signal;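 further: measures binding of biotinylated aFGF2 protein to printed compounds on slides; z-score merges feature fluorescence and signal-to-noise across triplicate slides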
# [4] = binders of probe aFGF10 on microarray, primary screen, stem cell growth factor project, biochemical, small-molecule microarray, fluorescence 635/667 (AID 1071); settings: higher = more signal;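 further: score merges 667 nm spot intensity and signal to noise from triplicate slides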
# [5] = biological target: Neurogenic locus notch homolog protein 2 (Homo sapiens) (UniProt Q04721); assay: Notch2 binders on small-molecule microarrays, primary screen, biochemical, small-molecule microarray, 635 nm fluorescence, stem cell growth factors (AID 1073); settings: Notch2 binding, higher = more signal
# [6] = biological target: Pro-neuregulin-1, membrane-bound isoform (Homo sapiens) (UniProt Q02297); assay: NRG1 binders on small-molecule microarrays, primary screen, psychiatric disease protein project, biochemical, small-molecule microarray, fluorescence 635/667 (AID 1075); settings: NRG1 binding, 635 nm fluorescence, higher = more signal;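 further: score combines 667 nm spot fluorescence with signal to noise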
# [7] = system: Neuregulin-1 EGF-like domain; assay: binders of neuregulin-1 EGF-like domain, primary screen, biochemical, small-molecule microarray, 635 nm fluorescence (AID 1081); settings: small-molecule microarray binding, higher = more signal;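 further: binding of the protein to compounds printed on small-molecule microarray slides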
# [8] = FRG1 promoter luciferase signal modulators, primary screen, FRG1 inhibition for FSHD, cell-based, C2C12 myotubes, firefly/Renilla luciferase, luminescence (AID 1084); settings: higher = more signal, called active from +8 up or from −8 down
# [9] = binders of probe aFST on microarray, primary screen, stem cell growth factor project, biochemical, small-molecule microarray, fluorescence 635/667 (AID 1086); settings: higher = more signal;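 further: score merges 667 nm fluorescence with signal-to-noise of each printed compound spot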
# [10] = binders of probe aHhip on microarray, primary screen, stem cell growth factor project, biochemical, small-molecule microarray, fluorescence 635/667 (AID 1087); settings: higher = more signal;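 further: score merges spot fluorescence at 667nm with spot signal to noise ratio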
# Chain of Pro-neuregulin-1, membrane-bound isoform (Homo sapiens) (Q02297 whole entry, looked up, the tested form may be a part, canonical isoform): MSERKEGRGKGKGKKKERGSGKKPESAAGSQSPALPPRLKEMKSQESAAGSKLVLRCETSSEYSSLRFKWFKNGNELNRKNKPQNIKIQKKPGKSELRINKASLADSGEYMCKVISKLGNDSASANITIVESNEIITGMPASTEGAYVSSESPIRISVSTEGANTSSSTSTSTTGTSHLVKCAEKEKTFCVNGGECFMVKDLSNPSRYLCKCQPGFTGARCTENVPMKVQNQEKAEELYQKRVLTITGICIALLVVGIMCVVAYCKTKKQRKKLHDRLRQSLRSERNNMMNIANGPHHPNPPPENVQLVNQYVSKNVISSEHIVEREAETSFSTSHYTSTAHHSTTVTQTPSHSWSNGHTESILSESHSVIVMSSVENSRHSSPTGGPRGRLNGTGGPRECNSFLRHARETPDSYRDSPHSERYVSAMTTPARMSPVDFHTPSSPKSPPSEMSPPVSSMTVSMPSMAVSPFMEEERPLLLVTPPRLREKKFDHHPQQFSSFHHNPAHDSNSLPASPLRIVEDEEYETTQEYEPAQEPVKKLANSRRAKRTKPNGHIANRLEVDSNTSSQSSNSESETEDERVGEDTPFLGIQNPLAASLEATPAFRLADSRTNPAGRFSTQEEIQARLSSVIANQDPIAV
# Chain of Neurogenic locus notch homolog protein 2 (Homo sapiens) (Q04721 whole entry, looked up, canonical isoform): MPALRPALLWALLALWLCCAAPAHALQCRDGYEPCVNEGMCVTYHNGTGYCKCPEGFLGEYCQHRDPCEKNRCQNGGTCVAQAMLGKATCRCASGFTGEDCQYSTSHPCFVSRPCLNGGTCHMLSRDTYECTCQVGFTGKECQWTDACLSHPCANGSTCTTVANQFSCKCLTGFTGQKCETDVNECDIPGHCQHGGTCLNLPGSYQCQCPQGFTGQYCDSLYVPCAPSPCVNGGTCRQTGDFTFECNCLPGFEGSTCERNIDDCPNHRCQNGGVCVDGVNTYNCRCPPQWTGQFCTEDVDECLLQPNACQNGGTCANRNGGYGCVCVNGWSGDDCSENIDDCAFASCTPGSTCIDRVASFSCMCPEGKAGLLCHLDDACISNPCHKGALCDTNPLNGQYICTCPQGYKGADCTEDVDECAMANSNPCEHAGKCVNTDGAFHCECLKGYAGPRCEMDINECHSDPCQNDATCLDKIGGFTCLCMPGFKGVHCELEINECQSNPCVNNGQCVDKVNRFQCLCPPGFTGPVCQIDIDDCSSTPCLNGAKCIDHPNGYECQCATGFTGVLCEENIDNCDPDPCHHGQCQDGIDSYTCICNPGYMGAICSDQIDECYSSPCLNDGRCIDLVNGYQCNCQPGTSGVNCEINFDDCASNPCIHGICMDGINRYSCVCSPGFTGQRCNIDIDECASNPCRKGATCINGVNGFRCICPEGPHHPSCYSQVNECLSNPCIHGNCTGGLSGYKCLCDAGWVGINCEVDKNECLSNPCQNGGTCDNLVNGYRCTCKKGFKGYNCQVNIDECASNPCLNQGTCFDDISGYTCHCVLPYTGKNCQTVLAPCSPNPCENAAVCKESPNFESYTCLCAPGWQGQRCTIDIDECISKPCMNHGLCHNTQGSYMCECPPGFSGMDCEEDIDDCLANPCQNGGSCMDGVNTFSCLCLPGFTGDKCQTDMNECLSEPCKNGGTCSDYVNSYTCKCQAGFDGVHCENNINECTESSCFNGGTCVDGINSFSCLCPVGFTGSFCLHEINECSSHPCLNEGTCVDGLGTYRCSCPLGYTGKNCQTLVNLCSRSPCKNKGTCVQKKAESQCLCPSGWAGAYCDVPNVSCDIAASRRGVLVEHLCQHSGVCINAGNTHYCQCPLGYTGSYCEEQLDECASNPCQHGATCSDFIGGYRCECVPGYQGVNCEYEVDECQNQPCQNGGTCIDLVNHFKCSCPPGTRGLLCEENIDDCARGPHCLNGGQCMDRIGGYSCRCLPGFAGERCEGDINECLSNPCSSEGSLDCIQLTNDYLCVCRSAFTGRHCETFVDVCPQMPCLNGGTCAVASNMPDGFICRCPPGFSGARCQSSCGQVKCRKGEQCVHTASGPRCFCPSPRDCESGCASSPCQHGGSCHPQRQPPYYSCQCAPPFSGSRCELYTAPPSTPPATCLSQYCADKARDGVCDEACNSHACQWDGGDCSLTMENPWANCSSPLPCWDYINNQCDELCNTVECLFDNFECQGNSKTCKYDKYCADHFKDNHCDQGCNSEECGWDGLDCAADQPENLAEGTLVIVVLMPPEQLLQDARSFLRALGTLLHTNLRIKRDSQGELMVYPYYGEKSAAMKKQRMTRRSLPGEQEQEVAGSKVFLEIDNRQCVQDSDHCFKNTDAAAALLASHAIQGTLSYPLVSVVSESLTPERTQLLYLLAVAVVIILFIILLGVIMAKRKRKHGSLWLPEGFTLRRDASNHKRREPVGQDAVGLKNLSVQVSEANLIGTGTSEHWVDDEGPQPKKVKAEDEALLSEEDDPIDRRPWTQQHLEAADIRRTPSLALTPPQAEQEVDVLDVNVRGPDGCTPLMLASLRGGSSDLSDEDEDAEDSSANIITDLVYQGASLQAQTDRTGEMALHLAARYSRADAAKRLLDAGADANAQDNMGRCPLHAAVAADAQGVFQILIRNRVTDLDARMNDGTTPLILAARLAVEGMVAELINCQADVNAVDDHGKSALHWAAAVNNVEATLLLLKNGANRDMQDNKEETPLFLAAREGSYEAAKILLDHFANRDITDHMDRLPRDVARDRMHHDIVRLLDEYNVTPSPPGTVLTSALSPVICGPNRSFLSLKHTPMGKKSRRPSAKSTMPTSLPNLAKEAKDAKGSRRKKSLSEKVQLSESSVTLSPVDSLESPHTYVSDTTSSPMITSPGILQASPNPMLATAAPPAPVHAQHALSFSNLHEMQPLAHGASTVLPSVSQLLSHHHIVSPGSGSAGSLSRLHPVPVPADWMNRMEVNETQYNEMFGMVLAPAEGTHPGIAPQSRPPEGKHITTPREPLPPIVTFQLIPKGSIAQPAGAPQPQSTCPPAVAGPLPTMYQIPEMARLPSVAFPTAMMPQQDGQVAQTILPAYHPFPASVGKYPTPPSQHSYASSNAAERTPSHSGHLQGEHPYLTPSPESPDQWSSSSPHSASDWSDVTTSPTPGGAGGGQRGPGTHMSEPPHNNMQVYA
Compound,composite z-score [1],composite z-score [2],composite z-score [3],composite z-score [4],composite z-score [5],composite z-score [6],composite z-score [7],z-score [8],composite z-score [9],composite z-score [10]
CCCCCC1=C2CNC(CC(C)C)(C(=O)OC)C=C2C(C)C1=O (stereo not given),1.08,-0.176,0.185,0.0051,0.122,1.01,0.568,0.51 (inactive),0.404,3.31
C=CC[C@@]1(C(=O)N(C)C)N=C(c2ccc(OCCCO)cc2)O[C@@H]1c1ccccc1CN=[N+]=[N-],0.151,0.448,-0.0004,1.01,1.61,1.68,1.17,-2.64 (inactive),1.18,0.0373
CN1C(=O)C2C(C3CC3)C=C3CN(Cc4cccc(Cl)c4)[C@@H]([C@@H](O)Cc4ccccc4)C3C2C1=O (stereo not given in full),-0.357,0.268,-0.229,0.0719,0.999,1.03,1.23,-1.31 (inactive),-0.156,0.0854
COc1ccc(NN2C(C(O)c3ccc(I)cc3)C=CC3C(=O)N(C4CCCCC4)C(=O)C32)cc1 (stereo not given),0.0109,0.813,-0.0024,0.896,1.39,1.02,1.04,-0.21 (inactive),1.61,0.245
C=C(/C(=C/C[C@@H](OC(C)=O)c1cccc(OCCO)c1)c1cnc2ccccc2c1)C(C)C,-0.121,0.197,-0.0242,0.76,0.693,0.41,1.08,2 (inactive),0.0752,-0.0645
COC(=O)[C@@]1(Cc2ccc(OC)cc2)[C@H]2c3cc(C(=O)N(C)C)[nH]c3C[C@H]2CN1C(=O)c1ccccc1,-0.231,-0.884,0.0992,0.304,0.793,0.882,0.977,1.04 (inactive),0.019,-0.0905
COC(=O)C1(Cc2ccccc2)C=C2C(=C(C)C(=O)C2C)CN1 (stereo not given),0.601,0.158,-0.0032,0.137,1.01,0.643,0.635,0.0369 (inactive),0.66,-0.199
CCCCCCc1nc(-c2ccc(-c3ccc(Cl)c(Cl)c3)o2)cc2c1[Si](C(C)C)(C(C)C)OC2,0.0736,-0.207,-0.162,-0.632,-1.01,-0.14,0.262,1.25 (inactive),-0.634,-0.134
COC(=O)[C@@]1(Cc2ccccc2)[C@H]2c3cc(C(=O)N(C)C)n(CCSC(=N)N)c3C[C@H]2CN1C(=O)c1ccccc1,-0.0908,-0.512,0.243,-0.248,-0.175,1.28,1.04,0.453 (inactive),0.319,0.0401
O=C(NCc1ccccc1)[C@@H]1c2ccccc2C(=O)N(Cc2ccc(OC(F)(F)F)cc2)[C@H]1c1ccc(CO)cc1,0.85,0.0787,-0.0784,-0.225,-0.674,1.19,0.921,-1.37 (inactive),0.0209,0.321
COc1ccc(C(O)C2C=CC3C(=O)N(C)C(=O)C3N2N(c2ccccc2)c2ccccc2)cc1 (stereo not given),0.967,1.17,0.0148,0.209,1.41,0.941,1.22,0.57 (inactive),0.982,0.0972
C=C(COC)C(=O)CC[C@@H](OC(C)=O)c1ccccc1OCCO,-0.215,-0.0765,-0.102,1.39,-0.54,0.695,0.326,0.151 (inactive),0.406,-0.0994
COCCOC(=O)N1C(=O)[C@@]2(c3cc(C#Cc4ccc(OC)cc4)ccc31)[C@H](c1ccc(OCCO)cc1)N1[C@H](c3ccccc3)[C@H](c3ccccc3)OC(=O)[C@H]1[C@@H]2C(=O)NC[C@H](O)c1ccccc1,1.48,0.628,0.005,0.703,1.15,0.455,1.2,0.848 (inactive),0.919,0.28
CC(C)C(=C=CC[C@H](O)c1ccccc1OCCO)C[C@H](O)c1cc(Cl)cc(Cl)c1O,-0.435,0.807,-0.0266,0.742,0.648,1.6,0.889,-0.926 (inactive),0.454,0.0505
Cc1ccc(N2C(=O)c3ccccc3[C@](C)(C(=O)NCCCN(C)C)[C@@H]2c2ccc(CO)cc2)nc1,0.908,-0.109,-0.1,-0.436,-0.676,-0.114,0.582,1.36 (inactive),0.423,-0.236
COCCCNC(=O)[C@@H]1c2ccccc2C(=O)N(Cc2ccc(OC(F)(F)F)cc2)[C@H]1c1ccc(CO)cc1,-0.388,0.0383,0.015,0.235,0.329,0.244,0.617,-0.228 (inactive),0.541,1.03
CCCCC(O)C1C=CC2C(=O)N(c3ccccc3)C(=O)C2N1Nc1ccc([N+](=O)[O-])cc1 (stereo not given),0.108,0.0331,-0.0004,0.531,1.06,1.58,1.35,0.456 (inactive),1.27,-0.154
C=CCNC(=O)[C@H]1[C@@H]2C(=O)O[C@@H](c3ccccc3)[C@@H](c3ccccc3)N2[C@@H](c2ccc(OCCO)cc2)[C@]12C(=O)Nc1ccccc12,-0.0085,0.586,0.083,0.331,-0.353,1.65,1.13,-2.89 (inactive),-0.189,-0.613
CC(C)N1C(=O)c2ccccc2[C@](C)(C(=O)NCC(F)(F)F)[C@@H]1c1ccc(CO)cc1,0.531,-0.226,-0.0698,-1,-0.334,0.583,0.107,-0.229 (inactive),-0.299,-0.105
Cc1ccc(S[C@]2(C(=O)NCC(F)(F)F)CC(=O)N(Cc3ccccc3C(F)(F)F)[C@@H]2c2ccc(CO)cc2)cc1,0.953,-0.0728,-0.1,-0.0379,-1.14,-0.401,0.573,-1.82 (inactive),-0.606,-0.191
O=C1O[C@@H](c2ccccc2)[C@@H](c2ccccc2)N2[C@@H](c3ccc(OCCO)cc3)[C@]3(C(=O)Nc4ccc(C#CC5(O)CCCCCC5)cc43)[C@@H](C(=O)O)[C@H]12,0.0507,0.733,-0.0579,0.635,0.456,1.24,1.07,0.259 (inactive),0.193,0.0176
C[N+](C)(C)CCCCNC(=O)[C@H]1C[C@H]2C(=O)N[C@@H](Cc3ccccc3)C(=O)N2[C@H]1c1cccc(OCCO)c1,-0.397,1.29,-0.0375,1.21,0.641,1.06,1.36,2.28 (inactive),0.435,0.0373
COc1ccc([Si](C)(C)[C@H]2[C@H](CC(=O)N3Cc4ccccc4C[C@H]3CO)O[C@@]3(C(=O)N(c4ccccc4)c4ccccc43)[C@@H]2C)cc1,0.0545,1.37,0.0568,0.748,0.584,1.16,1.16,-2.31 (inactive),0.381,0.21
CC(C)(C)OC(=O)CC[C@]1(C(=O)NCC(O)CO)N=C(c2ccc(OCCCO)cc2)O[C@H]1c1ccccc1N=[N+]=[N-] (stereo not given in full),0.929,1.34,0.171,0.53,1.02,1.58,1.17,3.99 (inactive),0.967,-0.189
CN(C)CCCNC(=O)[C@@H]1c2ccccc2C(=O)N(Cc2ccccc2C(F)(F)F)[C@H]1c1ccc(CO)cc1,1,-0.335,-0.0416,-0.702,-1.03,1.01,-0.23,-1.28 (inactive),-0.0464,-0.149
O=C1N(CCS(=O)(=O)c2ccccc2)c2ccccc2C[C@]12N=C(c1ccc(OCCCO)cc1)O[C@@H]2c1ccccc1,0.227,0.335,0.0605,-0.122,1.15,0.333,1.23,-0.253 (inactive),0.734,0.0053
CCCN1C(=O)[C@@]2(c3ccc([N+](=O)[O-])cc3)CC(=O)N(CC34CC5CC(CC(C5)C3)C4)[C@@H]2c2ccc(CO)cc21,0.402,-0.519,-0.165,-0.046,-0.421,0.0413,-0.58,0.244 (inactive),-0.103,-0.213
